experiment: Primary imaging screen for DUSP6 inhibitors that restore phospho-Erk in transfected HeLa cells, chemical complementation (AID 609); details: HeLa MKP-3 transfected, phospho-Erk imaging KS statistic; measured here: nuclear c-Myc green intensity z-score; at 10 µM; cells stimulated with TPA for 15 min

SMILES | z-score
COc1cc(NS(=O)(=O)c2ccc(N)cc2)nc(OC)n1 | 0.795
C=CCSc1nnc2n(CCc3ccccc3)c(=O)c3c4c(sc3n12)COC(C)(C)C4 | -1.62
COc1c2occc2c(OC)c2c(=O)cc(C)oc12 | 0.0772
CCCn1c(=O)c2[nH]c(C3CCCC3)nc2n(CCC)c1=O | -0.431
CCOC(=O)Cc1nnc(Nc2cccc(O)c2)c2ccccc12 | 0.184
COc1ccc(C(=O)Cn2c(N3CCCCC3)nc3c2c(=O)n(C)c(=O)n3C)cc1OC | 0.344
CCn1cc(C(=O)O)c(=O)c2cc(F)c(N3CCNCC3)nc21 | -0.267
Cc1ccc(S(=O)(=O)NC(=O)NN2CCCCCC2)cc1 | 0.978
Cn1c(/C(C#N)=C/Nc2ccccn2)nc2ccccc21 | -0.988
COc1ccc(CNc2oc(COc3ccccc3Cl)nc2C#N)cc1 | 0.197
CC(NC(=O)NCCCC(=O)O)(C(F)(F)F)C(F)(F)F | -0.179
CC(NC(=O)Nc1nccs1)(C(F)(F)F)C(F)(F)F | -0.302
CCC1CCCCN1c1nc(-c2ccncc2)nc2ccccc12 (stereo not drawn) | -0.92
C=C(C)C1Cc2c(C)nn(-c3nc(C)cc(C)n3)c2C1 (stereo not drawn) | 1.2
CCCCOc1ccc(CC(=O)NO)cc1 | -0.467
COC(=O)c1cc(Br)c(=O)n(-c2nccs2)c1 | 0.813
Cc1ccc(NC(=O)CSC2=C(C#N)C(c3ccc4c(c3)OCO4)CC(=O)N2)cc1C (stereo not drawn) | 0.339
CCN(CC)C(=O)c1sc2nc(-c3cccs3)cc(-c3cccs3)c2c1N | -1.58
Cc1ccc(-c2nnc(-c3cccc(Br)c3)o2)cc1 | 0.261
CCCCOc1ccc(C(=O)Nc2ccc(N3CCN(C(C)=O)CC3)cc2)cc1 | -2.16

SMILES | z-score
CCN(CC)CCNC(=O)c1ccc(NC(C)=O)cc1 | 0.436
COC(=O)c1ccccc1NC(=O)CSc1nnc(-c2ccncc2)o1 | -0.668
CN(C)C(CN1C(=O)C2CC=CCC2C1=O)c1cn(C)c2ccccc12 (stereo not drawn) | 2.35
CCOc1cc(C2Nc3ccccc3C(=O)N2c2ccccc2OC)ccc1O (stereo not drawn) | -1.2
Cc1cn2c(-c3ccncc3)nnc2s1 | 0.607
COc1ccc(/C(O)=C2/C(=O)C(=O)N(CCN(C)C)C2c2ccccn2)cc1OC (stereo not drawn) | -0.268
Cc1oc2nc(SCCCC(=O)NCCCO)nc(N)c2c1C | 0.376
C[C@@H]1CCC[C@H](C)N1NC(=O)c1ccc(Cl)c(S(N)(=O)=O)c1 | -0.463
O=C(CCCN1C(=O)c2ccccc2C1=O)N1CCC(c2ccccc2)C1 (stereo not drawn) | -1.65
O=C1C2CC=C(Cl)CC2C(=O)N1CNc1ccccn1 (stereo not drawn) | 1.18
COCCNC(=O)c1c(N)n(/N=C/c2cccs2)c2nc3ccccc3nc12 | 0.305
COC(=O)CC1SC(=O)NC1=O (stereo not drawn) | -0.523
N#Cc1nc(COc2ccc(Br)cc2)oc1N1CCCC1 | 1.26
CCOC(=O)C1CCN(C(C)=C2C(=O)c3ccccc3C2=O)CC1 | 0.853
CCSc1nnc(NC(=O)C(CC)(C(F)(F)F)C(F)(F)F)s1 | -0.276
N#CC1=C(N)OC2=C(C(=O)CCC2)C1CCc1ccccc1 (stereo not drawn) | -0.525
Cc1cc(OCC(=O)Nc2ccc3oc(-c4ccncc4)nc3c2)ccc1Cl | -0.406
CCSc1nc(O)c(C2OC(=O)c3c2ccc(OC)c3OC)c(=O)n1-c1ccccc1 (stereo not drawn) | 0.786
Cc1c(C)c2cc(Cl)c(O)c(CN3CCCCC3)c2oc1=O | -1.22

same assay, conditions: HeLa MKP-3 transfected, phospho-Erk imaging KS statistic; measured here: nuclear pErk red intensity z-score; at 10 µM; stronger effect = higher value; cells stimulated with TPA for 15 min

SMILES | z-score
COc1cc(NS(=O)(=O)c2ccc(N)cc2)nc(OC)n1 | -0.759
C=CCSc1nnc2n(CCc3ccccc3)c(=O)c3c4c(sc3n12)COC(C)(C)C4 | -0.504
COc1c2occc2c(OC)c2c(=O)cc(C)oc12 | -0.0412
CCCn1c(=O)c2[nH]c(C3CCCC3)nc2n(CCC)c1=O | -1.23
CCOC(=O)Cc1nnc(Nc2cccc(O)c2)c2ccccc12 | 0.582
COc1ccc(C(=O)Cn2c(N3CCCCC3)nc3c2c(=O)n(C)c(=O)n3C)cc1OC | 0.238
CCn1cc(C(=O)O)c(=O)c2cc(F)c(N3CCNCC3)nc21 | -1.93
Cc1ccc(S(=O)(=O)NC(=O)NN2CCCCCC2)cc1 | -1.05
Cn1c(/C(C#N)=C/Nc2ccccn2)nc2ccccc21 | 1.63
COc1ccc(CNc2oc(COc3ccccc3Cl)nc2C#N)cc1 | -0.0244
CC(NC(=O)NCCCC(=O)O)(C(F)(F)F)C(F)(F)F | 1.85
CC(NC(=O)Nc1nccs1)(C(F)(F)F)C(F)(F)F | -0.913
CCC1CCCCN1c1nc(-c2ccncc2)nc2ccccc12 (stereo not drawn) | 0.299
C=C(C)C1Cc2c(C)nn(-c3nc(C)cc(C)n3)c2C1 (stereo not drawn) | 0.938
CCCCOc1ccc(CC(=O)NO)cc1 | -0.347
COC(=O)c1cc(Br)c(=O)n(-c2nccs2)c1 | -2.4
Cc1ccc(NC(=O)CSC2=C(C#N)C(c3ccc4c(c3)OCO4)CC(=O)N2)cc1C (stereo not drawn) | -0.3
CCN(CC)C(=O)c1sc2nc(-c3cccs3)cc(-c3cccs3)c2c1N | -0.775
Cc1ccc(-c2nnc(-c3cccc(Br)c3)o2)cc1 | 0.911
CCCCOc1ccc(C(=O)Nc2ccc(N3CCN(C(C)=O)CC3)cc2)cc1 | 0.274

SMILES | z-score
CCN(CC)CCNC(=O)c1ccc(NC(C)=O)cc1 | 0.661
COC(=O)c1ccccc1NC(=O)CSc1nnc(-c2ccncc2)o1 | -1.26
CN(C)C(CN1C(=O)C2CC=CCC2C1=O)c1cn(C)c2ccccc12 (stereo not drawn) | 0.886
CCOc1cc(C2Nc3ccccc3C(=O)N2c2ccccc2OC)ccc1O (stereo not drawn) | -0.417
Cc1cn2c(-c3ccncc3)nnc2s1 | -1.91
COc1ccc(/C(O)=C2/C(=O)C(=O)N(CCN(C)C)C2c2ccccn2)cc1OC (stereo not drawn) | -0.24
Cc1oc2nc(SCCCC(=O)NCCCO)nc(N)c2c1C | -1.33
C[C@@H]1CCC[C@H](C)N1NC(=O)c1ccc(Cl)c(S(N)(=O)=O)c1 | -0.78
O=C(CCCN1C(=O)c2ccccc2C1=O)N1CCC(c2ccccc2)C1 (stereo not drawn) | 0.457
O=C1C2CC=C(Cl)CC2C(=O)N1CNc1ccccn1 (stereo not drawn) | -0.807
COCCNC(=O)c1c(N)n(/N=C/c2cccs2)c2nc3ccccc3nc12 | -0.729
COC(=O)CC1SC(=O)NC1=O (stereo not drawn) | 0.399
N#Cc1nc(COc2ccc(Br)cc2)oc1N1CCCC1 | 1.21
CCOC(=O)C1CCN(C(C)=C2C(=O)c3ccccc3C2=O)CC1 | 0.114
CCSc1nnc(NC(=O)C(CC)(C(F)(F)F)C(F)(F)F)s1 | 0.239
N#CC1=C(N)OC2=C(C(=O)CCC2)C1CCc1ccccc1 (stereo not drawn) | -0.374
Cc1cc(OCC(=O)Nc2ccc3oc(-c4ccncc4)nc3c2)ccc1Cl | -0.15
CCSc1nc(O)c(C2OC(=O)c3c2ccc(OC)c3OC)c(=O)n1-c1ccccc1 (stereo not drawn) | -0.555
Cc1c(C)c2cc(Cl)c(O)c(CN3CCCCC3)c2oc1=O | -0.936
